From ChEMBL document CHEMBL3988442, “University of Dundee, Small-Polar-MMV Screening Library” (2021)
Hit rate of the full screen: of about 48,000 compounds, about 13,000 (27%) showed an effect of 50% or more. This is one part of the list.

What follows are compounds tested on Wolbachia pipientis (assay: Anti-Wolbachia Cell-Based Screen). Conditions: 5 µM.
Type: functional
Parameters: scale not given: in the data most compounds retested in dose-response had high values

Row | Compound | Percent Effect
1 | Cc1noc(C)c1C(=O)NCCN1CCOCC1 | 15.76%
2 | Cc1cc(=O)n(C)cc1NC(=O)NCc1cccc(F)c1 | 28.52%
3 | O=C(C1CC(=O)N(c2n[nH]c3cc(Br)ccc23)C1)N1CCOCC1 (stereo unspecified) | 93.25%
4 | Cc1cc(CCC(=O)N(C)C)nc(C2CCCCN2)n1.Cl.Cl (stereo unspecified) | 123.4%
5 | CCn1c(CN(C)C(=O)c2ccc(OC)nc2)nc2ccccc21 | -6.401%
6 | CN(C)C(=O)c1cccnc1SCc1ccccc1Cl | 128.1%
7 | Cc1ccc(NC(=O)C2CCCN2C(=O)C2CC2)nc1 (stereo unspecified) | 4.832%
8 | Cc1cccc(N2CCC(N3CCC4(CCCNC4=O)C3)CC2)c1C (stereo unspecified) | 11.3%
9 | Cc1ncsc1CCN(C)C(=O)c1ccc(Cn2cnnn2)cc1 | -0.04633%
10 | O=C1NCCN1C1CCN(Cc2coc(-c3ccccc3)n2)CC1 | 93.32%
11 | CC(=O)CSc1nc2c(cnn2CCO)c(=O)[nH]1 | 136.9%
12 | COCCN(Cc1ccco1)Cc1nc(-c2ccccc2C)no1 | -8.039%
13 | CN(C)C(=O)CN1C[C@@H]2CC[C@H](C1)N(C(=O)CCn1cncn1)C2 | -10.88%
14 | Cc1nsc(NC(=O)N2CCC(C(C)(C)O)CC2)n1 | -12.37%
15 | COCCc1ncc(CN2C[C@@H](C(=O)O)[C@H](C(C)C)C2)cn1 | -10.49%
16 | CC(=O)NS(=O)(=O)c1ccc2c(c1)N(C)CCC2 | -0.0475%
17 | CC(C)c1nccn1CCC(=O)N1CCCC1c1cccn1C (stereo unspecified) | 1.985%
18 | CNC(=O)CNC(=O)CC1C(=O)NCCN1Cc1ccccc1C (stereo unspecified) | -0.8934%
19 | COC[C@@H]1CCC[C@]12CN(S(=O)(=O)c1cccs1)CCO2 | -10.75%
20 | Cn1c(-c2cccs2)nn(CCNS(=O)(=O)c2ccccc2Cl)c1=O | 11.66%
21 | CCOC[C@@H]1CCC[C@]12CN(S(=O)(=O)c1cn(C)cn1)CCO2 | 118.4%
22 | O=C(O)C(F)(F)F.c1cncc(C2CC3(CCN(c4cnccn4)CC3)c3ccccc32)c1 (stereo unspecified) | 23.08%
23 | CCOc1ncccc1CNC(=O)N1CCCC1c1cc(C)no1 (stereo unspecified) | 3.544%
24 | COCc1ncn(Cc2nc(-c3ccc(OC)cc3F)oc2C)n1 | -0.9498%

Row | Compound | Percent Effect
25 | CC1CN(C)CCN1C(=O)c1ccn(-c2cccc(F)c2)n1 (stereo unspecified) | 102.3%
26 | CC(C(=O)N1CCN(c2ccccc2Cl)CC1)n1cncn1 (stereo unspecified) | 9.073%
27 | CC(=O)c1cccc(OCCCC(=O)N(C)CCC(F)(F)F)c1 | 2.017%
28 | Cc1cccc(CN2C[C@@H]3COC[C@]3(CNC(=O)c3ccsc3)C2)n1.O=C(O)C(F)(F)F.O=C(O)C(F)(F)F | 8.722%
29 | Cn1ccnc1CN1CCN2C[C@H](OCc3ccccc3)C[C@H]2C1.O=C(O)C(F)(F)F.O=C(O)C(F)(F)F | -3.164%
30 | CNC(=O)[C@@H](CC(C)C)N1CCC[C@H]1C(=O)N(C)Cc1ccccc1.Cl | 3.832%
31 | CC1CN(C)CCN1Cc1cccc(C(=O)NCc2ccco2)c1 (stereo unspecified) | 11.16%
32 | NC(=O)c1csc(N2CCN(Cc3cccc4nsnc34)CC2)n1 | -1.05%
33 | Cc1cc(C)n(CC(C)NCCn2nc(C)c(Cl)c2C)n1 (stereo unspecified) | 9.985%
34 | COCCOc1ccnc(-c2noc([C@@H]3CCCN3C(C)C)n2)c1 | -15.24%
35 | O=C(NCCn1ccnc1)c1csc(Br)c1 | 7.312%
36 | CN(C)CCN1C[C@@H]2CN(S(=O)(=O)c3ccccc3)C[C@@H]2C1=O.O=C(O)C(F)(F)F | 104.5%
37 | CCc1nc(CCNC(=O)NC2CC(=O)N(C(C)(C)C)C2)cs1 (stereo unspecified) | 17.05%
38 | O=C(NCC(F)(F)F)C1CCC(=O)N(C2CCCC2)C1 (stereo unspecified) | 11.17%
39 | O=C(c1ccc(Cl)cc1)N1CCC(N2CCCCC2=O)CC1 | 103%
40 | COC(=O)CN1CCN(c2cccc(C)c2)CC1 | -56.86%
41 | CCN(CC)S(=O)(=O)N1CC[C@H](c2ccccc2)[C@@H]2[C@H]1CCCCN2C | 135.6%
42 | CNc1cc(C2CN(Cc3cccnc3NC)CCO2)nc(C)n1 (stereo unspecified) | 96.43%
43 | CC(C)c1ncc(S(C)(=O)=O)c(C2CCCNC2)n1 (stereo unspecified) | 16.25%
44 | CN(CC1Cc2ccccc2CN1C)C(=O)CSc1nccn1C (stereo unspecified) | -6.855%
45 | O=C(O)C(F)(F)F.O=C(O)C(F)(F)F.O=C(O)C(F)(F)F.c1c[nH]c(CN2CCC3(CC2)COCCN(CCN2CCCC2)C3)c1 | -16.15%
46 | COc1ccc(CNC(=O)NC2CCN(CC(F)F)CC2)cc1C | 8.282%
47 | Cc1ncc(-c2ccnc(SCCN(C)C)n2)c(-c2ccco2)n1 | 91.76%
48 | CCOCc1ncn2c1CN(C(=O)Nc1cccc(F)c1)CC2 | 101.4%

Row | Compound | Percent Effect
49 | CNC(=O)C1(CCCc2ccncc2)CCN1.O=C(O)C(F)(F)F (stereo unspecified) | 127.6%
50 | COc1ccc(NC(=O)Cn2nc(C)c(C(C)=O)c2C)cc1 | 9.099%
51 | Cc1cc(C(F)(F)F)cc(=O)n1CCn1cc(Cl)cn1 | -6.58%
52 | Cc1nc(C)c(C)c(N(C)CCCc2nccn2C)n1 | 1.22%
53 | COc1cc(-c2cc(NC3CCCC3)nc3[nH]ccc23)nc(N)n1 | -4.005%
54 | CCOc1ccccc1-c1noc(CN(C)Cc2cnn(C)c2)n1 | -16.57%
55 | COC(=O)N1CCCC(C(=O)Nc2nc(C)c(SC)s2)C1 (stereo unspecified) | -4.415%
56 | Cc1cc(C)n(CC2CCCN2CCCc2nc3ccccc3o2)n1 (stereo unspecified) | 125.1%
57 | CN(C)C(=O)COCC1CN(CC2CCOCC2)Cc2ncn(C)c21 (stereo unspecified) | 99.32%
58 | O=C(NCc1ccccn1)N1CC=C(c2ccccc2)CC1 | 32.63%
59 | Cc1nccc(CN2CC[C@@]3(CCCN3Cc3ccccc3)[C@@H](O)C2)n1 | 93.51%
60 | COc1ccc(CC(C)(O)CNC(=O)Cc2ccc(F)cc2)cc1 (stereo unspecified) | 8.313%
61 | O=C(NCCCNC(=O)c1ccc(F)cc1F)c1cccc(O)c1 | 113.1%
62 | COc1cccc(CNCc2c(C(C)C)nn(C)c2N(C)C)c1OC | -9.439%
63 | Cl.O=C([C@H]1CCCO1)N1CCC2(CC1)CNCc1ccccc12 | -10.28%
64 | O=C(NCc1ccccc1CO)Nc1ccc2c(c1)CCC2 | -12.78%
65 | COc1ncc(-c2cc(NC3CCCC3)nc3[nH]ccc23)c(OC)n1 | 5.51%
66 | CC(=O)N1CCCC1C(=O)NCCOc1cccc(F)c1 (stereo unspecified) | 92.85%
67 | CC1CCN(c2nc3c(cnn3-c3ccccc3)c(=O)[nH]2)CC1 | 0.2654%
68 | CN(CCS(=O)(=O)c1cc(Cl)ccc1Cl)CC(=O)Nc1cccc(F)c1 | -24.13%
69 | Cc1ccc(C(=O)N2CCC3(CC2)NC(=O)CC3c2ccccc2)cn1.O=C(O)C(F)(F)F (stereo unspecified) | 15.96%
70 | CC(C)OCCN1CCC(Nc2ncc(Br)cn2)CC1 | 82.04%
71 | CC/C(C)=C/CCN1CCN(C)C2(CCNC(=O)CC2)C1 (stereo unspecified) | -7.249%
